Screening data: PubChem BioAssay, National Center for Advancing Translational Sciences (NCATS)
Hits are enriched below; roughly 6% of the tested compounds scored in any of these assays.
D1 PAM: potentiators of human D1 dopamine receptor | potentiation, % at 10 µM | 0.036% of 360,000 active | P21728 | HEK293 TREx D1 cells, calcium flux, dopamine EC20 potentiation | AID 504651; in the data active means potentiation above about 30%; further: 0% is about no effect
Target sequence (P21728 whole entry, looked up): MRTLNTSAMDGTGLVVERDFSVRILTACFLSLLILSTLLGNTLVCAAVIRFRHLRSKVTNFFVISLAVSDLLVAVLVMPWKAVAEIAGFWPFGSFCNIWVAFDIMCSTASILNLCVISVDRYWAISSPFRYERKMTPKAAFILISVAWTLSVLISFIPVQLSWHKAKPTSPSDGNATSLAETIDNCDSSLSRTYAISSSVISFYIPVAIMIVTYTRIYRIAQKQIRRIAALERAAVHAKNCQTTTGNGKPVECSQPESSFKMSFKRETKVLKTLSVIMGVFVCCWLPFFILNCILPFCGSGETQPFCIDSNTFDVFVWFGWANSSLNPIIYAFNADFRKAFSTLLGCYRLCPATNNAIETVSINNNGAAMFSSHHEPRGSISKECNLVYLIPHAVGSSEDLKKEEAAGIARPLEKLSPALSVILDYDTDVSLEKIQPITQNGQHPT
D1 antagonist: antagonists of human D1 dopamine receptor. 3.2% of 360,000 active. HEK293 TREx D1 cells, calcium flux, dopamine EC80; hits give low values. P21728. activity change, negative = inhibition, % at 10 µM. AID 504652; in the data active means activity change below about -30%; further: on the % scale 0 is the no-effect control and ±100 the full control effect
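Compound effects on dopamine-evoked calcium signalling were measured in tetracycline-induced HEK293 Trex D1 cells. Dopamine at EC80 followed a 180 s compound pre-read, and fluorescence was tracked kinetically for 180 s more.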
D1 agonist: agonists of human D1 dopamine receptor; HEK293 T-REx D1 cells, calcium flux, agonist mode; activation, % at 2 µM; 1% of 360,000 active; AID 504660; in the data active means activation above about 30%; further: 0% is about no effect
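Agonism was scored from calcium flux recorded over 180 s (1 read/s) after pintool compound addition, following a 10-cycle baseline. Cells were inducible force-coupled HEK293 TREx D1, plated overnight at 30 C and loaded with no-wash calcium dye.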
DRD3 agonist: D3 dopamine receptor (human) agonism. P35462. D3R DiscoveRx beta-arrestin cells, luminescence, 90 min. max activation, %. 0.58% of 410,000 active. AID 652048; in the data active means max activation above about 30%; further: 0% is about no effect
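Agonist mode: compounds and dopamine controls were applied to plated cells for 90 min at 37 degrees C after an overnight attachment at 1500 cells/well. Luminescent read-out followed 30 - 60 minutes at room temperature with DiscoveRx detection reagent.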
DRD3 antagonist: blocks the human D3 dopamine receptor | P35462 | D3R cells, DiscoveRx beta-arrestin luminescence, antagonist mode; hits give low values | max response, negative = inhibition, % | 2.5% of 360,000 active | AID 652054; in the data active means max response below about -50%; further: on the % scale 0 is the no-effect control and ±100 the full control effect
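Cells expressing the human receptor were seeded at 1500 cells/well, incubated overnight at 37 degrees C in 5% CO2, then exposed to library compounds with dopamine controls for 90 minutes at 37 degrees C before luminescent detection.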
Active calls of the source: *; ? = inconclusive; · = no result shown; ! = not confirmed by another sample.

SMILES	D1 PAM	D1 antagonist	D1 agonist	DRD3 agonist	DRD3 antagonist
COc1ccc(Cc2nnc(SCC(=O)Nc3ccc(C)cc3C)[nH]c2=O)cc1	3	-9	2	-3	-3
CCCn1c(Sc2nc3c(c(=O)[nH]c(=O)n3C)n2CCC)nc2c1c(=O)[nH]c(=O)n2C	0	-1	7	0	-57*
CCOC(=O)C1CCCN(Cc2cc(=O)oc3cc(C)ccc23)C1 (centres undefined)	-2	-41*	0	-14	-8
c1ccc(CN2CCN(C3CCCSc4ccccc43)CC2)cc1 (centres undefined)	·	·	·	-48	-85*
COc1cccc(C(=O)Nn2c(C)nnc2-n2nc(C)cc2C)c1	-2	3	-1	0	21
O=C(NC1CCCCC1)c1cc2ccccc2cc1O	-3	-26	2	2	-1
O=C1OC(c2ccccc2)/C(=C(/O)c2ccc(Cl)cc2)C1=O (centres undefined)	-3	-1	8	-5	-62*
CCN(CC)c1ccc(NC(=O)c2ccco2)c(C)c1	4	-14	-2	-23	-18
CCN(CC)S(=O)(=O)c1ccc(S(=O)(=O)Nc2ccc(C(=O)N3CCCC3)cc2)cc1	0	3	7	-13	-56*
COc1ccc(N(CC(=O)N2CCN(c3ccccc3F)CC2)S(=O)(=O)c2c(C)noc2C)cc1	-12	-23	4	-6	2
Cn1c(=O)oc2cc(S(=O)(=O)N3CCCC(C(=O)NCCc4ccc(Cl)cc4)C3)ccc21 (centres undefined)	4	16	4	-9	·
COC(=O)c1ccc(OS(=O)(=O)c2ccc(NC(C)=O)cc2)cc1	-8	-35*	21	8	12
CCN(Cc1ccccc1)C(=O)CN1C(=O)CSc2ccc(S(=O)(=O)N(CC)CC)cc21	-3	16	0	6	·
CC(C)C1N(C(=O)CN2CCCC2)CCN1S(=O)(=O)c1ccccc1 (centres undefined)	-12	-45*	5	-5	1
COc1ccc(Nc2nc(-c3sc(C)nc3C)cs2)c(OC)c1	-18	-43*	2	2	22
COc1ccc(N(CC(=O)NN=C2CCN(C)CC2)S(=O)(=O)c2ccccc2)c(OC)c1	2	-7	-4	0	-13
COC(=O)Cc1ccc(NC(=S)N2CCN(c3cccc(O)c3)CC2)cc1	-17	-38*	13	32*	1
COc1cccc(C(=O)N[C@@H](CCSC)c2nc3ccccc3[nH]2)c1	4	4	3	-11	3
COc1cc(C(=O)O/N=C2\C=CC(=O)C(C)=C2)cc(OC)c1OC	-4	2	1	-6	-57*
Cc1ccc(S(=O)(=O)N2CCOC23CCN(C(=O)c2ccccc2Br)CC3)cc1	-8	-14	2	2	3
Cc1cccc(OCCSc2nc3ccc(NC(=O)COc4ccccc4)cc3s2)c1	1	8	-3	-15	·
Cc1cc2nc3c(=O)n(C)c(=O)n(C)c3nc2cc1N=CN(C)C	0	-12	46*	3	·
O=C(CCN1C(=O)C2C3C=CC(C4CC34)C2C1=O)Oc1ccc(Br)cc1 (centres undefined)	-10	-62*	2	-9	-15
Cc1[nH]c2ccccc2c1/C=C/C(=O)c1ccncc1	-6	7	55*	1	-6
O=C(NNC1=C(C(=O)C(F)(F)F)CCC1)c1ccccc1O	-6	-7	1	-2	?
SMILES	D1 PAM	D1 antagonist	D1 agonist	DRD3 agonist	DRD3 antagonist
Cc1cc(N2CCN(c3nc4ccccc4s3)CC2)n2ncnc2n1	-2	-32*	9	10	53
COc1ccc(C2C(C(=O)c3cccs3)=C(O)C(=O)N2c2nncs2)cc1 (centres undefined)	-3	-21	67*	-4	8
Nc1nonc1-n1nnc(C(=O)N/N=C/c2ccccc2)c1CSc1ccc(Cl)cc1	-7	-46*	6	1	-19
C[C@@H]1CN([C@@H](C)CO)C(=O)c2cc(Br)cnc2O[C@H]1CN(C)Cc1cccnc1	·	·	·	8	23
Cc1noc(C)c1S(=O)(=O)N(C)C[C@@H]1OCc2cnnn2CCCC(=O)N([C@H](C)CO)C[C@@H]1C	·	·	·	6	10
CCOc1ccc(-c2cc(C(=O)N3CCN(c4ccc(C)cc4)C(C)C3)c3ccccc3n2)cc1 (centres undefined)	0	4	0	5	·
CSc1ccc(OC2(C)CCN(Cc3cc4ccccc4o3)C2)cc1 (centres undefined)	·	·	·	-5	-74*
CCOC(=O)c1sc(NC(=O)c2cc(-c3ccccc3C)nc3ccccc23)c(C#N)c1C	-3	-20	14	33*	40
CN(CCNC(=O)c1cccc(N2CCCC2=O)c1)Cc1ccccc1	1	-3	0	0	-58*
Cc1ccc(-c2nnn(CC(=O)N(Cc3cccs3)C(C(=O)NCC3CCCO3)c3ccco3)n2)o1 (centres undefined)	-9	-48*	14	7	14
Clc1cccc(CSc2ccc(-c3cccs3)nn2)c1	-3	-3	45*	-16	·
COC(=O)CCC(=O)N1CCC(Oc2cccc(C(=O)NCc3ccccn3)c2)CC1	·	·	·	-2	-4
Cc1ccc(-c2nn(-c3ccccc3)cc2C(=O)NCCCN2CCOCC2)cc1	2	15	3	0	11
COCCNC(=O)c1cccc(C)c1[N+](=O)[O-]	0	-33*	1	-7	2
Cc1cc(N2CCN(C)CC2)nc2ccc(NC(=O)c3ccccc3F)cc12	-4	-42*!	0	4	9
COc1cc(-c2ccc3oc(-c4cccc(C)c4)c(C#CC4(O)CCCCC4)c3c2)cc(OC)c1OC	·	·	·	42*	10
C=C1CCC[C@]2(C)C[C@H]3OC(=O)C(CN[C@@H](C)c4ccccc4)[C@H]3CC12 (some centres undefined)	-2	29	36*	8	41
O=c1c(Cl)c(O)ccn1C1OC(CO)C(O)C1O (centres undefined)	·	·	·	7	4
COc1ccc2nc(NC(=O)C3CCCN3S(=O)(=O)c3ccc(C)cc3)sc2c1 (centres undefined)	-5	0	2	0	-71*
CN1CCN(C(=O)C2CCCN(S(=O)(=O)c3ccc(Br)cc3)C2)CC1 (centres undefined)	3	15	4	-11	-27
CCCC(=O)c1ccc(OCc2cn(CC(=O)c3ccc(O)cc3)nn2)cc1	·	·	·	-20	-18
OC(c1ccc(Cl)cc1Cl)C(Cc1cccnc1)n1cncn1 (centres undefined)	-4	-10	6	1	-75*
COc1ccc(NC(=O)/C(Cl)=C(/Cl)S(=O)Cc2ccc(Cl)cc2)cn1 (centres undefined)	-7	-33*	0	-33	-116*
Cc1c(Cl)ccc2sc(NC(=O)c3ccc(S(=O)(=O)N4CCCC4)cc3)nc12	-1	2	2	2	·
COc1ccc(N2CCN(C(=O)CCc3ccc(S(=O)(=O)NC(C)(C)C)cc3)CC2)cc1	-10	-8	2	2	-7
CC(C)(C)OC(=O)N1CCC(c2c(C(=O)NC3CCCCC3)cnn2-c2ccc(F)cc2F)CC1	3	16	3	4	·
CCN1CCCC1CNC(=O)C(=O)Nc1ccccc1OC (centres undefined)	0	-22	-1	-10	6
COc1ccc(N2CC(C)Cn3c2nc2c3c(=O)n(CCN3CCOCC3)c(=O)n2C)cc1 (centres undefined)	0	-7	0	7	6
